In PubChem BioAssay AID1159577 (Broad Institute, 2015):
Screen size: about 1,300 compounds; about 240 (18%) were called active. Inconclusive results (about 8%) are left out. How the calls were made is not given here. Only a sample is shown. Measured potencies and affinities stand elsewhere.

assay: HepG2 cell cytotoxicity, dose response, cytotoxicity control, cherry-picked samples (AID 1159577); details: HepG2 cytotoxicity counterscreen, plate reader; series mostly up to 19.5 µM

Structure (SMILES) | outcome
O=C(Cc1cccnc1)N1CC[C@H]2[C@H](CO)Nc3ccc(C#Cc4cccc(F)c4)cc3[C@H]21 | inactive
COCC(=O)N1[C@H](CO)[C@@H](c2ccccc2)C12CN(Cc1cc(F)ccc1F)C2 | inactive
COc1ccccc1-c1ccccc1[C@@H]1[C@@H](C#N)N(C(=O)C2CC2)[C@@H]1CO | inactive
COc1ccc2c3c(n(C)c2c1)[C@@H](CO)N(CC1CCCCC1)CC31CCN(C(=O)CN(C)C)CC1 | inactive
COc1ccc(C#Cc2ccc3c(c2)[C@H]2[C@H](CCN2C(=O)C2CCCC2)[C@@H](CO)N3)cc1 | inactive
CCCNC(=O)N1[C@@H](C#N)[C@H](c2ccccc2-c2ccccc2F)[C@@H]1CO | inactive
COc1ccc(NC(=O)N(C)C[C@@H]2Oc3cc(-c4ccc(C)cc4)ccc3S(=O)(=O)N([C@@H](C)CO)C[C@H]2C)cc1 | inactive
COc1ccc2c3c(n(C)c2c1)[C@@H](CO)N(C(=O)Nc1ccc(F)cc1)CC31CN(C(=O)c2ccc3c(c2)OCO3)C1 | inactive
COc1ccc2c3c([nH]c2c1)[C@@H](CO)N(Cc1cc(F)ccc1F)CC31CN(C(=O)CN(C)C)C1 | inactive
CC(C)(C)[S@@](=O)N1Cc2cc(C(=O)NCCc3ccncc3)nc(-c3cccc(-c4ccccc4)c3)c2[C@H]1CCO | inactive
COc1ccc2c3c(n(C)c2c1)[C@@H](CO)N(C(=O)C1CCCC1)CC31CN(C(=O)Nc2cccc(F)c2)C1 | inactive
COc1cccc(C#Cc2ccc([C@@H]3[C@@H](C#N)N(C(=O)c4ccccn4)[C@H]3CO)cc2)c1 | inactive
N#C[C@H]1[C@@H](c2ccc(C#CC3CC3)cc2)[C@H](CO)N1S(=O)(=O)c1ccccc1 | inactive
CCCC#Cc1ccc([C@H]2[C@@H](CO)N(C(=O)C3CCCCC3)[C@H]2C#N)cc1 | inactive
N#C[C@H]1[C@@H](c2ccc(C#CC3CCCC3)cc2)[C@@H](CO)N1S(=O)(=O)Cc1ccccc1 | inactive
N#C[C@H]1[C@H](c2ccc(C#CC3CCCCC3)cc2)[C@@H](CO)N1S(=O)(=O)c1ccccc1 | inactive
CCS(=O)(=O)N1[C@H](CO)[C@H](c2ccc(C#Cc3ccccc3F)cc2)[C@@H]1C#N | inactive
COc1ccc(C#Cc2ccc3c(c2)[C@H]2[C@H](CCN2Cc2nccs2)[C@@H](CO)N3)cc1 | inactive
CCCN1C[C@@H](C)[C@H](OC)CN(C)C(=O)c2ccc(NC(=O)c3ccc4c(c3)OCO4)cc2OC[C@H]1C | inactive
CC(C)(O)C#Cc1cccc(-c2nc(C(=O)N[C@@H]3CCN(Cc4ccccc4)C3)cc3c2[C@H](CCO)N(S(=O)C(C)(C)C)C3)c1 (some centres undefined) | inactive
CCCC#Cc1cnc2c(c1)C(=O)N([C@@H](C)CO)C[C@H](C)[C@H](CN(C)C(=O)Nc1cccc(F)c1)O2 | inactive
C[C@H](CO)N1C[C@H](C)[C@H](CN(C)S(=O)(=O)c2ccccc2)Oc2cc(C#Cc3ccncc3)ccc2S1(=O)=O | inactive
C[C@@H]1CN([C@@H](C)CO)C(=O)c2cccc(NC(=O)c3cnccn3)c2O[C@@H]1CN(C)Cc1ccc(C(F)(F)F)cc1 | inactive

Structure (SMILES) | outcome
CC(C)(C)S(=O)N1Cc2cc(C(=O)NCc3ccc4c(c3)OCO4)nc(-c3cccc(C#CCC4CCCC4)c3)c2[C@@H]1CCO (some centres undefined) | inactive
COc1ccc(-c2ccc([C@@H]3[C@@H](CO)N4C(=O)CN(C(=O)C5CCCC5)C[C@@H]34)cc2)cc1 | inactive
C[C@@H]1CN([C@@H](C)CO)C(=O)c2cccc(NC(=O)Nc3ccc4c(c3)OCO4)c2O[C@@H]1CN(C)C(=O)Nc1ccc2c(c1)OCO2 | inactive
O=C(c1cccnc1)N1CC2(C1)[C@@H](c1ccccc1)[C@@H](CO)N2C(=O)CC1CC1 | inactive
COc1ccc(S(=O)(=O)N2CCC3(CC2)CN(Cc2ccncc2)[C@H](CO)c2[nH]c4cc(OC)ccc4c23)cc1 | inactive
COc1cccc(-c2ccc3c(c2)[C@H]2[C@H](CCN2C(=O)C2CCCCC2)[C@@H](CO)N3)c1 | inactive
C[C@@H]1CN([C@@H](C)CO)C(=O)c2cccc(NC(=O)c3nc4ccccc4s3)c2O[C@H]1CN(C)C(=O)NC1CCCCC1 | inactive
N#C[C@@H]1[C@H](c2ccc(-c3cccc(F)c3)cc2)[C@H](CO)N1C(=O)NC1CCCC1 | inactive
OC[C@H]1[C@@H](c2ccc(-c3cccnc3)cc2)[C@@H]2CN(CC3CC3)CCCCN12 | inactive
OC[C@H]1[C@@H](c2ccc(-c3cccnc3)cc2)[C@H]2CN(CC3CC3)CCCCN21 | inactive
N#C[C@@H]1[C@H](c2ccc(-c3cccc(F)c3)cc2)[C@@H](CO)N1C(=O)NC1CCCC1 | inactive
OC[C@@H]1Nc2ccc(C3=CCCCC3)cc2[C@@H]2[C@H]1CCN2Cc1nccs1 | inactive
C[C@@H]1CN([C@@H](C)CO)C(=O)c2c(c3ccccc3n2C)-c2ccccc2CO[C@@H]1CN(C)Cc1ccc(Oc2ccccc2)cc1 | inactive
C[C@@H]1CN([C@@H](C)CO)C(=O)c2c(c3ccccc3n2C)-c2ccccc2CO[C@H]1CN(C)Cc1ccc(Cl)c(Cl)c1 | inactive
C[C@@H]1CN([C@@H](C)CO)C(=O)c2c(c3ccccc3n2C)-c2ccccc2CO[C@@H]1CN(C)C(=O)c1cc(Cl)cc(Cl)c1 | inactive
C[C@H]1CN([C@@H](C)CO)C(=O)c2c(c3ccccc3n2C)-c2ccccc2CO[C@@H]1CN(C)Cc1ccc(Oc2ccccc2)cc1 | inactive
C[C@@H]1CN([C@H](C)CO)S(=O)(=O)c2ccc(-c3cccc(C(=O)N(C)C)c3)cc2O[C@H]1CN(C)Cc1ccc2c(c1)OCO2 | inactive
COCC#Cc1ccc(CC[C@H]2O[C@H]3CC[C@H](CO)O[C@H]3C[C@@H]2n2cc(C3CC3)nn2)cc1 | inactive
COc1cccc(NC(=O)N2CC(=O)N3[C@H](CO)[C@@H](c4ccc(C#CCC5CCCC5)cc4)[C@H]3C2)c1 | inactive
COc1ccc2c3c(n(C)c2c1)[C@H](CO)N(C(=O)Nc1ccc(F)cc1)CC31CCN(Cc2cccnc2)CC1 | inactive
COc1cccc(C#Cc2ccc([C@H]3[C@@H](CO)N4C(=O)CN(C(=O)Cc5ccccc5)C[C@H]34)cc2)c1 | inactive
Cc1ccc(-c2ccc([C@H]3[C@@H](CO)N4C(=O)CN(C(=O)Nc5cccc(F)c5)C[C@H]34)cc2)cc1 | inactive
C[C@H]1CN([C@@H](C)CO)C(=O)c2c(c3ccccc3n2C)-c2ccccc2CO[C@H]1CN(C)C(=O)c1cc(Cl)cc(Cl)c1 | inactive

Structure (SMILES) | outcome
CCS(=O)(=O)N1CCC2(CC1)CN(Cc1cc(F)ccc1F)[C@H](CO)c1c2c2ccc(OC)cc2n1C | inactive
CCCNC(=O)Nc1ccc2c(c1)OC[C@@H](C)N(CC1CCCC1)C[C@@H](C)[C@H](OC)CN(C)C2=O | inactive
COc1ccc2c3c([nH]c2c1)[C@H](CO)N(Cc1ccccc1OC)CC31CCN(S(=O)(=O)c2ccccc2)CC1 | inactive
COc1ccc2c3c([nH]c2c1)[C@H](CO)N(C(=O)C1CCOCC1)CC31CCN(Cc2nccs2)CC1 | inactive
O=C(C[C@H]1C[C@@H]2c3cc(NS(=O)(=O)c4ccc(F)cc4)ccc3O[C@@H]2[C@@H](CO)O1)N1CCc2ccccc2C1 | inactive
O=C(c1ccccc1F)N1CC(=O)N2[C@H](C1)[C@@H](c1ccc(-c3cccnc3)cc1)[C@@H]2CO | inactive
N#C[C@@H]1[C@@H](c2ccccc2C2=CCCC2)[C@H](CO)N1C(=O)C1CC1 | inactive
O=C(Nc1ccccc1)N1CCCCN2[C@@H](CO)[C@H](c3ccc(C#Cc4cccnc4)cc3)[C@@H]2C1 | inactive
O=C(Nc1ccccc1)N1CCCCN2[C@H](CO)[C@H](c3ccc(C#Cc4ccccc4)cc3)[C@@H]2C1 | inactive
O=C(Nc1cccc(F)c1)N1CCCCN2[C@@H](CO)[C@H](c3ccc(C#Cc4cccnc4)cc3)[C@@H]2C1 | inactive
O=C(Nc1cccc(F)c1)N1CCCCN2[C@H](CO)[C@H](c3ccc(C#Cc4ccccc4)cc3)[C@@H]2C1 | inactive
COc1ccc(NC(=O)N2CCCCN3[C@@H](CO)[C@H](c4ccc(C#Cc5ccccn5)cc4)[C@@H]3C2)cc1 | inactive
COc1ccc(NC(=O)N2CCCCN3[C@H](CO)[C@H](c4ccc(C#CCC(C)C)cc4)[C@@H]3C2)cc1 | inactive
COc1ccc(C#Cc2ccc3c(c2)[C@H]2[C@H](CCN2C(=O)c2ccccn2)[C@@H](CO)N3)cc1 | inactive
COc1ccc(NC(=O)N2CCC3(CC2)CN(C(=O)C2CCC2)[C@H](CO)c2c3c3ccc(OC)cc3n2C)cc1 | inactive
C[C@@H]1CN([C@H](C)CO)C(=O)c2c(c3ccccc3n2C)-c2ccccc2CO[C@H]1CN(C)S(=O)(=O)c1ccc(C(F)(F)F)cc1 | inactive
C[C@@H]1CN([C@@H](C)CO)C(=O)c2c(c3ccccc3n2C)-c2ccccc2CO[C@H]1CN(C)C(=O)Cc1ccccc1 | inactive
CCC(=O)N1CC2(C1)[C@@H](c1ccc(-c3cccc(OC)c3)cc1)[C@@H](CO)N2C(C)=O | inactive
CO[C@H]1CN(C)C(=O)c2cc(NC(=O)C3CC3)ccc2OC[C@H](C)N(Cc2cc(F)ccc2F)C[C@@H]1C | inactive
COc1ccc(S(=O)(=O)Nc2ccc3c(c2)CC(=O)N([C@@H](C)CO)C[C@H](C)[C@H](CN(C)S(=O)(=O)c2ccc(C)cc2)O3)cc1 | inactive
Cc1ccc(S(=O)(=O)N(C)C[C@H]2OCc3ccccc3-c3c(n(C)c4ccccc34)C(=O)N([C@@H](C)CO)C[C@H]2C)cc1 | inactive
COc1ccc(C#Cc2ccc([C@H]3[C@H]4CN(C(=O)Nc5ccccc5)CCCCN4[C@H]3CO)cc2)cc1 | inactive
COc1ccc(NC(=O)N2CCCCN3[C@H](CO)[C@H](c4ccc(C#Cc5ccccc5)cc4)[C@@H]3C2)cc1 | inactive
